Holding throughout (assay): DAPPL (digital affinity profiling via proximity ligation, sequencing); 10 mM Tris-HCl pH 7.5, 50 mM NaCl, 1 mM DTT, 4% glycerol, room temperature, 30 min; GST-TFs on glutathione beads, 16-mer random dsDNA library, 0.1% formaldehyde crosslink after washing; high values mean tight binding
Assay [1] addresses T1, FLI1 (Homo sapiens, UniProt Q01543 1-452).
T1 sequence: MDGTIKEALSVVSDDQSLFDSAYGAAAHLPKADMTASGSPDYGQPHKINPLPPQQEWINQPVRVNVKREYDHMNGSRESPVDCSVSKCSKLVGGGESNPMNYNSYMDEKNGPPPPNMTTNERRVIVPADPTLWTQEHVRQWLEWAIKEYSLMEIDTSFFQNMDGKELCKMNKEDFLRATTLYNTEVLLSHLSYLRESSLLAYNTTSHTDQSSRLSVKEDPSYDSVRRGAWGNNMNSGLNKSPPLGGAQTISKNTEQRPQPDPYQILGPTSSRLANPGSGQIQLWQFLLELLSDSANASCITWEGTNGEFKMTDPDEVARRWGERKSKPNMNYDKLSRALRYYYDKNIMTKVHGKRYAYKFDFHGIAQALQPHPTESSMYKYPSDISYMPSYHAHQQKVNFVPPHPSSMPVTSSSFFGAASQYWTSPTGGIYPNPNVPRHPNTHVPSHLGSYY
The conditions noted are these: protein: recombinant; tags: N-terminal GST; dsDNA, one strand shown. The method in brief:
(§1)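 Beads coated with glutathione captured GST-fused human transcription factors that had been expressed in yeast, and the factors were then given DNA barcodes and pooled with a tag-only sample. The pools were incubated with 200 nmole of a random double-stranded 16-mer DNA library in Tris/NaCl/DTT/glycerol buffer for 30 min at room temperature, washed, crosslinked with 0.1% formaldehyde and proximity-ligated with BsaI/T4 ligase at 37 °C for 1 h. PCR amplification and Illumina NextSeq500 sequencing came last. Binding signal is each hexamer's read frequency for a factor divided by its frequency for the tag-only sample.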

The target in assay [2] is T2, ELK1 (Homo sapiens, UniProt P19419 1-428).
T2 sequence: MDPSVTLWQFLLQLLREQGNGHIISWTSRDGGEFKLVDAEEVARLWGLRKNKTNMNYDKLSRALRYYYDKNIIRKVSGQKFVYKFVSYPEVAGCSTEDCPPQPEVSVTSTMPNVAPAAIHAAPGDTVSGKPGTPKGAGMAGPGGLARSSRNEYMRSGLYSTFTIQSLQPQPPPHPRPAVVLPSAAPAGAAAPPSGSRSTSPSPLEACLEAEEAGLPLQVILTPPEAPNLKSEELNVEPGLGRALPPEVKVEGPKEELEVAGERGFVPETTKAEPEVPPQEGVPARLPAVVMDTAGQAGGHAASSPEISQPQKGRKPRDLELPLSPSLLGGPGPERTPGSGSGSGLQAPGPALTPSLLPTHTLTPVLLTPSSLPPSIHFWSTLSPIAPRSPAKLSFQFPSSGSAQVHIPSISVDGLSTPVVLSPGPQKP
The conditions noted are these: protein: recombinant; tags: N-terminal GST; dsDNA, one strand shown. The method, boiled down: as §1

Assay [3] concerns the target T3, GABPA (Homo sapiens, UniProt Q06546 1-454).
T3 sequence: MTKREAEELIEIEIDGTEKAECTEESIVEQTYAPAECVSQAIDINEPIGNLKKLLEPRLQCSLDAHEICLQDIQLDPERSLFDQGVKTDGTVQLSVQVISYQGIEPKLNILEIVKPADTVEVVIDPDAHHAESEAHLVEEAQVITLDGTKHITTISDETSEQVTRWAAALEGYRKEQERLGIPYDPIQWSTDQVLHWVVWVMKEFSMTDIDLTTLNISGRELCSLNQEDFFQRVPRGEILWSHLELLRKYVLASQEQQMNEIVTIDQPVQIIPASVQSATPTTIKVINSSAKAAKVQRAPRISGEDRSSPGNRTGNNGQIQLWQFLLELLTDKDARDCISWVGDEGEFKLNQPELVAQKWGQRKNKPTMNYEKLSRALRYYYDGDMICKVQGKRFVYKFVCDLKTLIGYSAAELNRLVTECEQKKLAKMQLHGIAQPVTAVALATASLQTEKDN
The conditions noted are these: protein: recombinant; tags: N-terminal GST; dsDNA, one strand shown. The method, boiled down:
as §1

Assay [4] deals with T4, ERG (Homo sapiens, UniProt P11308 1-479).
T4 sequence: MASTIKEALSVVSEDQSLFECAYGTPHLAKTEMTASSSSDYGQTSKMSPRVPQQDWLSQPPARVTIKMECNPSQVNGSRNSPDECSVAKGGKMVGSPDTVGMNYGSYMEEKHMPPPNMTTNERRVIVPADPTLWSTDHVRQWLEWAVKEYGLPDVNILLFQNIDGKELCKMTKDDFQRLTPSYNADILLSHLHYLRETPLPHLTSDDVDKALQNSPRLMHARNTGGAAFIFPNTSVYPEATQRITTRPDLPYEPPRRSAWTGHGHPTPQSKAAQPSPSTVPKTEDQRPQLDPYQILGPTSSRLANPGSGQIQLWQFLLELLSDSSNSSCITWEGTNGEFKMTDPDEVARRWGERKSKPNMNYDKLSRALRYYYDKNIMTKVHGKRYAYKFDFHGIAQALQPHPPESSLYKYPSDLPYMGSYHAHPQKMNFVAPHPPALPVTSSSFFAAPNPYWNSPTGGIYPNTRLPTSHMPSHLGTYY
The conditions noted are these: protein: recombinant; tags: N-terminal GST; dsDNA, one strand shown. The method in brief: as §1

The target of assay [5] is ELF1 (Homo sapiens, UniProt P32519 1-619). The conditions noted are these: protein: recombinant; tags: N-terminal GST; dsDNA, one strand shown. The method, boiled down:
as §1

Assay [6] deals with T5, EHF (Homo sapiens, UniProt Q9NZC4 1-300).
T5 sequence: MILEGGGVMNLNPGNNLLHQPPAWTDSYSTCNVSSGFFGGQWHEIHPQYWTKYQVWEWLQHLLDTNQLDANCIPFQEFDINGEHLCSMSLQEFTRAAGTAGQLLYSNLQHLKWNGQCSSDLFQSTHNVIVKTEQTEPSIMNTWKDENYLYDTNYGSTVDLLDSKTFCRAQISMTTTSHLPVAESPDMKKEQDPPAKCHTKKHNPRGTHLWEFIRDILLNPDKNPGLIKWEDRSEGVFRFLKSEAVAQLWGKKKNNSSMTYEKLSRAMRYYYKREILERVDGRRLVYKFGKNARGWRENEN
The conditions noted are these: protein: recombinant; tags: N-terminal GST; dsDNA, one strand shown. The method, boiled down: as §1

The target of assay [7] is SPI1 (Homo sapiens, UniProt P17947 1-270). The conditions noted are these: protein: recombinant; tags: N-terminal GST; dsDNA, one strand shown. The method, boiled down: as §1
For assay [8], the target named is SPIB (Homo sapiens, UniProt Q01892 1-262). The conditions noted are these: protein: recombinant; tags: N-terminal GST; dsDNA, one strand shown. The method, boiled down:
as §1

Assay [9] concerns the target T6, ELK3 (Homo sapiens, UniProt P41970 1-407).
T6 sequence: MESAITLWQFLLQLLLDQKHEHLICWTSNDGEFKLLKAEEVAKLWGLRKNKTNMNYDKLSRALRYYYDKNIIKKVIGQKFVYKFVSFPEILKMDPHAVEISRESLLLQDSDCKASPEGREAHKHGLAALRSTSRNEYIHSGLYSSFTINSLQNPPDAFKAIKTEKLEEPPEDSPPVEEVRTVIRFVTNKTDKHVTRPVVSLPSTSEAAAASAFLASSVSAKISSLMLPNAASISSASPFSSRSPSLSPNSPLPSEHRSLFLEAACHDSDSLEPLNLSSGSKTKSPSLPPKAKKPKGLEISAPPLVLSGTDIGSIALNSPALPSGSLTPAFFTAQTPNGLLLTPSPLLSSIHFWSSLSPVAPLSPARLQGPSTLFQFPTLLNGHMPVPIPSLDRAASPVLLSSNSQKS
The conditions noted are these: protein: recombinant; tags: N-terminal GST; dsDNA, one strand shown. The method, boiled down: as §1

The target of assay [10] is T7, FEV (Homo sapiens, UniProt Q99581 1-238).
T7 sequence: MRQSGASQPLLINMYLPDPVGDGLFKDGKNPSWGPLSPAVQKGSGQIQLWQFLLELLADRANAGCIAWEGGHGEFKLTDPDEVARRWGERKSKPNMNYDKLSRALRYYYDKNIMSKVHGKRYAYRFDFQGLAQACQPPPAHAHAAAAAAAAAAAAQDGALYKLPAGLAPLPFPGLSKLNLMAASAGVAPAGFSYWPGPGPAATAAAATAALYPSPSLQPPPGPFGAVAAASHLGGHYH
The conditions noted are these: protein: recombinant; tags: N-terminal GST; dsDNA, one strand shown. The method in brief: as §1

Assay [11] addresses ETV5 (Homo sapiens, UniProt P41161 1-510). The conditions noted are these: protein: recombinant; tags: N-terminal GST; dsDNA, one strand shown. The method in brief: as §1
In assay [12] the target is HSF1 (Homo sapiens, UniProt Q00613 1-529). The conditions noted are these: protein: recombinant; tags: N-terminal GST; chain copies: 3; dsDNA, one strand shown. The method in brief: as §1
Assay [13] concerns the target T8, SPIC (Homo sapiens, UniProt Q8N5J4 1-248).
T8 sequence: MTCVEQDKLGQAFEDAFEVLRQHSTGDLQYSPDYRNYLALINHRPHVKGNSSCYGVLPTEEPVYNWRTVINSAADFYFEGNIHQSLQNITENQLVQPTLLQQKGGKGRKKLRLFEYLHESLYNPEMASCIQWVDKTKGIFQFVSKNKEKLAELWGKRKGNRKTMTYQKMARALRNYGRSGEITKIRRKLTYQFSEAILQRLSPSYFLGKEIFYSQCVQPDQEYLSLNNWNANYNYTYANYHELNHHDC
The conditions noted are these: protein: recombinant; tags: N-terminal GST; dsDNA, one strand shown. The method, boiled down:
as §1

Assay [14] deals with ELF4 (Homo sapiens, UniProt Q99607 1-663). The conditions noted are these: protein: recombinant; tags: N-terminal GST; dsDNA, one strand shown. The method in brief: as §1
Assay [15] has as its target T9, ELF3 (Homo sapiens, UniProt P78545 1-371).
T9 sequence: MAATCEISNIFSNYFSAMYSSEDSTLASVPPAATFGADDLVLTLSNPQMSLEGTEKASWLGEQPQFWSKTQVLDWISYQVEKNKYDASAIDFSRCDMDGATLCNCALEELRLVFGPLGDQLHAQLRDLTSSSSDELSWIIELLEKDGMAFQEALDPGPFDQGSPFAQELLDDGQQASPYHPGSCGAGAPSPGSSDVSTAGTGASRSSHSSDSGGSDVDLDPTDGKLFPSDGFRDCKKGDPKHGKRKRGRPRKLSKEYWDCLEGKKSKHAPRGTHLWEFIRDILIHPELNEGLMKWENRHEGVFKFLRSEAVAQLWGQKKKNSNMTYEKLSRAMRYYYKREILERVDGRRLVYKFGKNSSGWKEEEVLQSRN
The conditions noted are these: protein: recombinant; tags: N-terminal GST; dsDNA, one strand shown. The method, boiled down: as §1

Assay [16] addresses ETV1 (Homo sapiens, UniProt P50549 1-477). The conditions noted are these: protein: recombinant; tags: N-terminal GST; dsDNA, one strand shown. The method, boiled down:
as §1

Here are results for one sequence from publication PMC7862700, “An all-to-all approach to the identification of sequence-specific readers for epigenetic DNA modifications on cytosine”.

Chain of ETV5 (P41161 whole entry): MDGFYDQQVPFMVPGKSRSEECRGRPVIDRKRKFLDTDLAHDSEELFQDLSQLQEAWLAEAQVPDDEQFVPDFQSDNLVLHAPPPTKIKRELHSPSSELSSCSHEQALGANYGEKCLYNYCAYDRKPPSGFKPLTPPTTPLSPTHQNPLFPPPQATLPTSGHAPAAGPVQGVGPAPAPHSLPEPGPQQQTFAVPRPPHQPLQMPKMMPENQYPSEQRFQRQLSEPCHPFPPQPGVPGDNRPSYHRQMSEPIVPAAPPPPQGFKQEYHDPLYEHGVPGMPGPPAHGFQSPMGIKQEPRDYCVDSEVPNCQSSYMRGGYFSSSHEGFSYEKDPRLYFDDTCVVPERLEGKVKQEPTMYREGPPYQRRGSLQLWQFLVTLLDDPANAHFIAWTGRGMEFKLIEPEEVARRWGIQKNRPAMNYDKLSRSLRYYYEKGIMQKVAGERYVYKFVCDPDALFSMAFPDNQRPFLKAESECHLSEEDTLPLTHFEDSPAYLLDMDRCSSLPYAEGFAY
Chain of ELF4 (Q99607 whole entry): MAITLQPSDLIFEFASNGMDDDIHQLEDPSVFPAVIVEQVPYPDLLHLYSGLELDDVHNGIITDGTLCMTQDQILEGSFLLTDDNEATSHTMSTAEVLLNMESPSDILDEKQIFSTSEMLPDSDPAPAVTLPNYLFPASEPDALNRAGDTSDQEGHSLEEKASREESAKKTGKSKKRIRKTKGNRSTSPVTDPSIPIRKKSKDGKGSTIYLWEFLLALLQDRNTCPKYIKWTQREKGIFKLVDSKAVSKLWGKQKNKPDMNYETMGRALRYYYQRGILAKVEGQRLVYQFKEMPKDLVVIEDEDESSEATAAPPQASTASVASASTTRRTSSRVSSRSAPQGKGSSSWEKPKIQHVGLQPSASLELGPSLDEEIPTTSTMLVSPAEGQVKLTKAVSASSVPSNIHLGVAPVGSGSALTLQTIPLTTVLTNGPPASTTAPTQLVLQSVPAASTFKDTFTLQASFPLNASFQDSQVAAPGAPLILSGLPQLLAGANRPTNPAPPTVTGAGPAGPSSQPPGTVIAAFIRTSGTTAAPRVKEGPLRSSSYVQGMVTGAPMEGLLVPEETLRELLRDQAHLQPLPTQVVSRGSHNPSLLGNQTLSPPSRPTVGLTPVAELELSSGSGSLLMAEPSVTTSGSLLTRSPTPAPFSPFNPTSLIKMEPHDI
Chain of SPIB (Q01892 whole entry): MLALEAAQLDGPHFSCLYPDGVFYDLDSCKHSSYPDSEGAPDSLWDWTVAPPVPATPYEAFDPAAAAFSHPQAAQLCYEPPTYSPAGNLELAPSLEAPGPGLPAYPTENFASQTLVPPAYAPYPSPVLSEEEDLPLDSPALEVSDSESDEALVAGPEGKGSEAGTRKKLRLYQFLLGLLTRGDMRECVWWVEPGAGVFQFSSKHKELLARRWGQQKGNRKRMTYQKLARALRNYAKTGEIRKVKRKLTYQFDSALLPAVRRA
Chain of HSF1 (Q00613 whole entry): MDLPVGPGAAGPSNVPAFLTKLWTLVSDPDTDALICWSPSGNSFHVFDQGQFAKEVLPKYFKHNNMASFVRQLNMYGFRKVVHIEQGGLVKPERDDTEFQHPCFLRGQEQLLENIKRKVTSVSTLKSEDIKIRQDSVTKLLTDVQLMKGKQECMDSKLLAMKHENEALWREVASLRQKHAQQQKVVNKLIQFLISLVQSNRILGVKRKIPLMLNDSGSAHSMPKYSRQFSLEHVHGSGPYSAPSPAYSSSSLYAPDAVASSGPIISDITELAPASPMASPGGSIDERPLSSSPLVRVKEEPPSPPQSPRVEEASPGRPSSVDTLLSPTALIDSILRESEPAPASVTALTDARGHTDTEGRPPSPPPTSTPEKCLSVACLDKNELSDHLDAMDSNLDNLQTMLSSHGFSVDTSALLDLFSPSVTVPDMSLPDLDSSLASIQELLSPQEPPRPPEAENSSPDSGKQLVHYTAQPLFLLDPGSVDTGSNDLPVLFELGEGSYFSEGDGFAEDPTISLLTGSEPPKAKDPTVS
Chain of ELF1 (P32519 whole entry): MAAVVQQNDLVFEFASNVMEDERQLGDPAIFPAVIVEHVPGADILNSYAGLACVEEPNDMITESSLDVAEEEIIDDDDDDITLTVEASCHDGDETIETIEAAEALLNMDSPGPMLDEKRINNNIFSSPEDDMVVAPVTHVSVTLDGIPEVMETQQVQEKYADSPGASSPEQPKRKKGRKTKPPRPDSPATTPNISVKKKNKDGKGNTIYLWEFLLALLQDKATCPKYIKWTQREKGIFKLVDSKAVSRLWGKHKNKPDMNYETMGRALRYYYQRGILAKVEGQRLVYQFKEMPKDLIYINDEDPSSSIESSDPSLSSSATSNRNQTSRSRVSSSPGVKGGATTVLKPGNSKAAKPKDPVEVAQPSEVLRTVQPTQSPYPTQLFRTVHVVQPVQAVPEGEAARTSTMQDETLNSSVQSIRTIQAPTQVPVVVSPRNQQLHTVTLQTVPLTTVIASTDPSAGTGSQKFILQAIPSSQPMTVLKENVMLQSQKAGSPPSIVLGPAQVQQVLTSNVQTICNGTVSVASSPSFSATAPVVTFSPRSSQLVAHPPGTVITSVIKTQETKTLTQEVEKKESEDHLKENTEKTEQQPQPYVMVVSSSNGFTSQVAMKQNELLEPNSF
Chain of ETV1 (P50549 whole entry): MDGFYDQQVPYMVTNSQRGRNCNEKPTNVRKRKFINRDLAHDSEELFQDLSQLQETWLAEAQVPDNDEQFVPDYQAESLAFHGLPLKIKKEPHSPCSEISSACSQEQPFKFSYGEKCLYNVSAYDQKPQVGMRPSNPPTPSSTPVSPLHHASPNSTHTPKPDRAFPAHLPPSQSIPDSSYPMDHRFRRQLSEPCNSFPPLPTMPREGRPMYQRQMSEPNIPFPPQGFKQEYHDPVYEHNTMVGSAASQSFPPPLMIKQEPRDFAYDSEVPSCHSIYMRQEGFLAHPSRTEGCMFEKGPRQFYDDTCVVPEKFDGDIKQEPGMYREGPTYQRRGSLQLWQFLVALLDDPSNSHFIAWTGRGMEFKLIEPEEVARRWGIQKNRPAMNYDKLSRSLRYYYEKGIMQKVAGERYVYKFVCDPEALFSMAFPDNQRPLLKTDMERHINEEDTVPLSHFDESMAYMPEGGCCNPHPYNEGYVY

For AACGTC, the binding signal was 1.07 fold enrichment (6-mer frequency, TF over GST control) in [1]; 1.09 fold enrichment (6-mer frequency, TF over GST control) in [2]; 1.1 fold enrichment (6-mer frequency, TF over GST control) in [3]; 1.07 fold enrichment (6-mer frequency, TF over GST control) in assay [4]; 1.05 fold enrichment (6-mer frequency, TF over GST control) in [5]; 1.12 fold enrichment (6-mer frequency, TF over GST control) in [6]. Besides, the binding signal is 1.02 fold enrichment (6-mer frequency, TF over GST control) in assay [7]; 1.13 fold enrichment (6-mer frequency, TF over GST control) in assay [8]; 1.24 fold enrichment (6-mer frequency, TF over GST control) in assay [9]; 1.06 fold enrichment (6-mer frequency, TF over GST control) in assay [10]; 1.04 fold enrichment (6-mer frequency, TF over GST control) in [11]; 1.01 fold enrichment (6-mer frequency, TF over GST control) in assay [12]. The binding signal in assay [13] was 1.13 fold enrichment (6-mer frequency, TF over GST control); in assay [14], 1.09 fold enrichment (6-mer frequency, TF over GST control); in assay [15] it was 1.13 fold enrichment (6-mer frequency, TF over GST control); in assay [16] it was 1.11 fold enrichment (6-mer frequency, TF over GST control).
